The nature of this test: S. aureus growth inhibition at 42 and 30 °C, primary screen, LtaS inhibitor project, RN4220, two temperatures (AID 720641). The following applies: OD600, 20 h, 42 °C, stronger effect = lower value.

The whole screen tested about 170,000 compounds, of which about 900 (0.53%) were called active.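 Rule for the calls: active = relative growth at most 50% at the other temperature and 20+ points below 30 °C, or under 10% at both; inactive = the rest, inconclusive results apart.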 Shown is part of a subset that was picked to be rich in actives.

With `O=C(/C=C/c1ccccc1)OCC(=O)N1CCc2ccccc21`, the relative growth was 134% (inactive). Moreover, the relative growth (measured here: growth at 30 °C) was determined as 88.3%.

Take `COc1ccc(OCCn2c(S(=O)(=O)Cc3ccccc3)nc3ccccc32)cc1`: the relative growth was 132% (inactive). For the setting “measured here: growth at 30 °C”, the relative growth was determined as 101%.

Regarding `Cc1onc(-c2ccccc2)c1C(=O)Nc1cccc(C(F)(F)F)c1`, the relative growth is 113% (inactive). Further, the relative growth (measured here: growth at 30 °C) turned out to be 87.3%.

As for `CC1CCCCN1C(=O)c1ccc(Br)cc1` (centres undefined), the relative growth is 99.9% (inactive). The relative growth (measured here: growth at 30 °C) is 91.1%.

`CCOC(=O)CN1C(=O)S/C(=C\c2ccc(-c3ccc(Cl)cc3Cl)o2)C1=O`: the relative growth was 89.9% (inactive). For the same compound, the relative growth (measured here: growth at 30 °C) was found to be 87%.

Turning to `CSc1nc(C)cc(=O)[nH]1`, the relative growth is 139% (inactive). Further, the relative growth (measured here: growth at 30 °C) is 90.7%.

Turning to `COCCNc1ncnc2c1sc1nc(N3CCOCC3)c3c(c12)CCC3`, the relative growth was 111% (inactive). For the same compound, the relative growth (measured here: growth at 30 °C) amounted to 88.7%.

For `CCCNc1ncnc2onc(-c3ccc(F)cc3)c12`, the relative growth was 90.2% (inactive). For the same compound, the relative growth (measured here: growth at 30 °C) is 91%.

Regarding `COc1ccc2c(c1)NC(c1ccccc1)c1cccn1-2` (centres undefined), the relative growth was 69.2% (inactive). Where the note is “measured here: growth at 30 °C”, the relative growth amounted to 62.6%.

As for `CC(C)NC(=O)COc1ccc(-c2nn(C)c(=O)c3ccccc23)cc1`, the relative growth was 92.3% (inactive). The relative growth (measured here: growth at 30 °C) came to 86.8%.

As to `Cc1nc2ccccc2nc(C)c1=NOCC(=O)Nc1ccc(S(=O)(=O)N2CCOCC2)cc1`, the relative growth is 102% (inactive). Further, the relative growth (measured here: growth at 30 °C) was 96.4%.

`CSc1nsc(SCC(=O)N2CCCC2)n1`: the relative growth was 93.6% (inactive). Also, the relative growth (measured here: growth at 30 °C) is 82.6%.

For `Cc1ccc(S(=O)(=O)N(C)c2ccc(OCC(=O)N3CCN(c4ncccn4)CC3)cc2)cc1`, the relative growth was 105% (inactive). The relative growth (measured here: growth at 30 °C) stood at 95.7%.

On to `CCOC(=O)CCSc1ccccn1`, for which the relative growth is 0.28% (active). For the same compound, the relative growth (measured here: growth at 30 °C) was -0.27%.

With `CCCCNC(=O)c1cc(-c2ccc(Cl)c(Cl)c2)on1`, the relative growth was 100% (inactive). Besides, the relative growth (measured here: growth at 30 °C) is 88%.

With `COc1ccccc1NC(=O)Oc1ccc2ccncc2c1`, the relative growth was 105% (inactive). Besides, the relative growth (measured here: growth at 30 °C) was 97.9%.

Consider `CC1=Nc2c(ccc3cccnc23)C1(C)C`, for which the relative growth is 3.05% (active). Where the note is “measured here: growth at 30 °C”, the relative growth was 2.08%.

`CCOC(=O)N1CCC(N2Cc3cccc(C(=O)NC4CCN(Cc5ccccc5)CC4)c3C2=O)CC1`: the relative growth was 92.7% (inactive). In addition, for the setting “measured here: growth at 30 °C”, the relative growth was determined as 86.6%.

On to `Cc1ccc(OC(=O)c2cc3ccccc3o2)cc1`, for which the relative growth was 0.01% (active). The relative growth (measured here: growth at 30 °C) was -0.88%.

Regarding `CCN1CCN(C(=O)N[C@@H](C(=O)N[C@@H]2C(=O)N3C(C(=O)O)=C(CSc4nnnn4C)CS[C@H]23)c2ccc(O)cc2)C(=O)C1=O`, the relative growth was -0.62% (active). Besides, the relative growth (measured here: growth at 30 °C) is -0.46%.

As for `O=S(=O)(NC1CCCC1)c1ccc(S(=O)(=O)N2CCN(c3ncccn3)CC2)cc1`, the relative growth was 100% (inactive). Where the note is “measured here: growth at 30 °C”, the relative growth was 79.4%.

Turning to `Cc1cc(C)c(NC(=O)CSC2=NN3CCCC(=O)N=C3S2)c(C)c1`, the relative growth is 95% (inactive). For the same compound, the relative growth (measured here: growth at 30 °C) was determined as 89%.

For `N#C/C(=C\c1ccccc1F)c1ccccc1`, the relative growth was 110% (inactive). Moreover, for the setting “measured here: growth at 30 °C”, the relative growth worked out at 92.3%.

For `O=C(COC(=O)c1n[nH]c2ccccc12)Nc1ccc(N2CCOCC2)cc1`, the relative growth was 104% (inactive). Further, for the setting “measured here: growth at 30 °C”, the relative growth was 96.3%.

Take `CCc1ccc(CNC(=O)c2ccc(CS(=O)c3ccc(Br)cc3)o2)cc1` (centres undefined): the relative growth was 19.5% (active). Besides, the relative growth (measured here: growth at 30 °C) came out at 45.9%.

In the case of `COc1ccc(/C=C/C(=O)N2CCCC2)cc1OC`, the relative growth was 81.4% (inactive). Besides, for the setting “measured here: growth at 30 °C”, the relative growth worked out at 88.8%.

Regarding `CCCCCc1c(C)nc(-c2ccccn2)[nH]c1=O`, the relative growth is 1.74% (active). Further, the relative growth (measured here: growth at 30 °C) was 1.83%.

On to `CC(=O)Nc1ccc2nc3c(cc2c1)[nH]c1ccccc13`, for which the relative growth is 114% (inactive). Moreover, the relative growth (measured here: growth at 30 °C) amounted to 93.5%.

`Cc1ccc(Nc2c(-c3ccc(C)s3)nc3ccccn23)cc1`: the relative growth is 107% (inactive). For the same compound, where the note is “measured here: growth at 30 °C”, the relative growth was determined as 89.8%.

With `COc1cc(C2C(C(=O)Nc3ccccn3)=C(C)NC3=C2C(=O)CCC3)cc(OC)c1OC` (centres undefined), the relative growth is 98.5% (inactive). In addition, where the note is “measured here: growth at 30 °C”, the relative growth was 93.4%.

Consider `CC(NC(=O)Nc1ccccc1)c1ccccc1` (centres undefined), for which the relative growth is 76.7% (inactive). The relative growth (measured here: growth at 30 °C) amounted to 91.3%.

On to `O=C(Nc1ccccc1)Nc1ccc(Cl)c(Cl)c1`, for which the relative growth was 2.14% (active). Moreover, the relative growth (measured here: growth at 30 °C) came out at 2.42%.

On to `CN(C)C(=O)c1csc(C2COc3ccccc3O2)n1` (centres undefined), for which the relative growth is 93.5% (inactive). Besides, the relative growth (measured here: growth at 30 °C) stood at 87.9%.

Take `CC1CC(C)CN(C(=O)C(C)n2sc3ccccc3c2=O)C1` (centres undefined): the relative growth was 120% (inactive). For the same compound, the relative growth (measured here: growth at 30 °C) is 95.8%.

`O=C(O)C1CCC(CNS(=O)(=O)c2ccc(Br)cc2)CC1` (centres undefined): the relative growth is 108% (inactive). Besides, where the note is “measured here: growth at 30 °C”, the relative growth came out at 96.5%.

Consider `CC(C)=CCOc1ccc2c3c(c(=O)oc2c1C)CCCC3`, for which the relative growth is 97.9% (inactive). For the same compound, the relative growth (measured here: growth at 30 °C) is 97.1%.

Regarding `O=C(CCCN1C(=O)CSc2ncccc21)N1CCCCC1`, the relative growth was 98.9% (inactive). Also, under “measured here: growth at 30 °C”, the relative growth was 84.5%.

Consider `Oc1ccc(-n2cccc2)cc1`, for which the relative growth was 84.2% (inactive). For the same compound, under “measured here: growth at 30 °C”, the relative growth was determined as 92.9%.

`CCCOc1c(Br)cc(C(=O)O)cc1OC`: the relative growth was 90.2% (inactive). Besides, the relative growth (measured here: growth at 30 °C) was determined as 101%.

For `COc1ccc(F)cc1C(O)CSCc1ccccc1` (centres undefined), the relative growth is 124% (inactive). Also, the relative growth (measured here: growth at 30 °C) was 84.8%.

Turning to `Cc1cc(NC(=O)c2cc3ccc4cccnc4c3[nH]2)no1`, the relative growth is 108% (inactive). Moreover, the relative growth (measured here: growth at 30 °C) stood at 92.6%.

Regarding `O=C(O)CCCC(=O)Nc1cc(C(F)(F)F)cc(C(F)(F)F)c1`, the relative growth is 101% (inactive). Besides, the relative growth (measured here: growth at 30 °C) is 71.5%.

Values taken from PubChem BioAssay AID720641 (ICCB-Longwood Screening Facility, Harvard Medical School, 2013).
